Only some compounds are listed: those with a hit (about 11% of all), similar ones and a draw of the others.
Pf growth 96h: P. falciparum growth inhibition at 96 hour, primary screen for plastid delayed-death inhibitors; P. falciparum luciferase reporter growth, 96 h; Potency, µM (highest dose often 28.7 µM), without a hit: at the highest dose activity change, negative = inhibition, usual class: inhibitors; 320,000 compounds, 6.9% hits
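P. falciparum expressing integrated firefly luciferase grown in erythrocytes (2% hematocrit, 0.05% parasitemia final) with compounds for 96 hours at 37 C, 5% CO2. Growth inhibition read as loss of luminescence after adding luciferase detection reagent.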
HCV inh: HCV inhibition; 340,000 compounds, 3.4% hits; Huh7.5.1 HCVcc-Cre infection, luciferase reporter, 44 h; Potency, µM (titrated, usually from 41.8 µM), for inactives: at the top dose activity change, negative = inhibition, usual class: inhibitors; AID 651820
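Compounds are dispensed onto cells plated 4 h earlier at 1,000 per well, with HCVcc-Cre virus (about 0.5 moi) added next. Following 44 h of culture, luminescent signal is measured for 15 sec after 15 min with substrate at room temperature.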
AMA1-RON2 inh: disrupts binding of P. falciparum AMA1 to RON2; AlphaScreen AMA1-biotinylated RON2 peptide binding; Potency, µM (doses to about 58.2 µM), without a hit: at the highest dose activity change, negative = inhibition, actives largely listed as inhibitors; 360,000 compounds, 0.2% hits;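 also: 0% = vehicle wells and -100% = peptide control; nearly all actives have a fitted effect of over 45% in size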
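AMA1 (3D7) with his tag at 25 nM final met compounds first, then biotinylated RON2 peptide at 25 nM; detection used donor plus acceptor beads, 10 µg/mL apiece, read by AlphaScreen after 30 min at room temperature.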
AmpC inh no detg: inhibitors of E. coli AmpC beta-lactamase without detergent. 330,000 compounds, 0.52% hits. Potency, µM (titrated, usually from 57.1 µM), inactives show top-dose activity change, negative = inhibition, actives largely listed as inhibitors. AID 485341. P00811. AmpC nitrocefin hydrolysis, absorbance 480 nm, 0.0001% Triton;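 also: plate controls were no compound for no effect and no enzyme for full effect; nearly all actives have a fitted effect of over 20% in size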
Target sequence (P00811 whole entry, looked up): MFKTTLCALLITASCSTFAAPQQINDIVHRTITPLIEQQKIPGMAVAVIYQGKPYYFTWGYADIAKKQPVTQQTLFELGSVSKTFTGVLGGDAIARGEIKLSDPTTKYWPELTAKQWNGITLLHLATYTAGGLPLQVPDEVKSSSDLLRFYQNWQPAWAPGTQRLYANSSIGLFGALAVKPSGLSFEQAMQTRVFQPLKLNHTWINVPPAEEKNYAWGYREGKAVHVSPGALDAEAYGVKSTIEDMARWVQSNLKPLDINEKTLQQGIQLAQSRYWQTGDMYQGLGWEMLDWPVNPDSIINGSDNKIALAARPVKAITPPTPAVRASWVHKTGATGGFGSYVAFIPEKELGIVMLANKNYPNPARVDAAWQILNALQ
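20 mM phosphate pH 7.0 + 0.01% (detergent screen) or 0.0001% Triton X-100; 5.3 nM AmpC reagent; cpd preinc 15 min RT; nitrocefin (800 uM stock) to start; A480 q20 s × 4 min; Activity was normalised to no-enzyme and no-compound control wells.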
Pf growth 48h: P. falciparum growth inhibition at 48 hours (one generation); P. falciparum luciferase growth in erythrocytes, 48 h; Potency, µM (highest dose often 28.7 µM), without a hit: at the highest dose activity change, negative = inhibition, hits mostly inhibitors; 310,000 compounds, 5.9% hits; AID 504832
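Here the parasites carry a stable luciferase gene and grow inside erythrocytes in Albumax-based RPMI medium with compound for one erythrocytic cycle. Activity is scored as loss of luminescent signal.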
AmpC detergent: blocks E. coli AmpC beta-lactamase in detergent assay; 370,000 compounds, 0.041% hits; Potency, µM (titrated, usually from 114 µM), inactives show at the highest dose activity change, negative = inhibition, actives largely listed as inhibitors; AmpC hydrolysis of nitrocefin, absorbance 480 nm, 0.01% Triton; P00811;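 also: 0% = no-compound wells and -100% = no-enzyme wells; nearly all actives have a fitted effect of over 25% in size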
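AmpC (5.3 nM in the dispensed reagent) in 20 mM phosphate pH 7.0 with 0.01% (detergent screen) or 0.0001% Triton X-100 was preincubated with compounds for 15 min at room temperature. Nitrocefin was then added from an 800 uM solution, and hydrolysis was followed at 480 nm.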
Starred values were filed as active, the others as inactive; ? = inconclusive; / = no result shown; [ ] = remark or other dose. Calls follow the shape of the dose curve; as a rule, active = well fitted curve in the direction sought with a large enough effect; inconclusive = small, poorly fitted or top-dose-only effect, or another doubt; inactive = no such curve, though single readings can be large; an effect the other way counts as inactive or inconclusive. Unless noted, % is scaled to controls: 0 for no effect and ±100 for the full control effect; potency is read from the fitted curve at half-maximal effect.

SMILES | Pf growth 96h | HCV inh | AMA1-RON2 inh | AmpC inh no detg | Pf growth 48h | AmpC detergent
COc1cccc(C2=NN(C(=O)c3ccco3)C(O)(C(F)(F)F)C2)c1 (centres undefined) | -22.0% | -1.5% | 12.0% | -23.1% | 4.15µM* | 1.2%
CCOC(=O)N1CCC(NC(=O)CN2C(=O)CSc3ncccc32)CC1 | 12.0% | -3.9% | 1.7% | 28.2µM* | 29.6% | 8.0%
Cc1ccc2c(c1)c1c(n2C)C(=O)CCC1 | 58.5% | 3.98µM* | 0.8% | -21.8% | 11.9% | -3.7%
COC(=O)[C@@]1(Cc2ccc(OC)cc2)[C@@H]2[C@@H](CC(=O)[C@H]2CC(=O)C(=O)N(C)C)CN1C(=O)c1ccccc1 | ? | 9.5% | -8.4% | 186.7% | ? | ?
O=C(CSc1nc2ccccc2c(=O)n1-c1ccc(F)cc1)Nc1cc(S(=O)(=O)N2CCOCC2)ccc1Cl | 3.7µM* | -12.6% | 2.4% | 15.1% | 6.57µM* | -21.1%
Cn1c(/C(C#N)=C/c2ccc(-c3ccc(S(N)(=O)=O)cc3)o2)nc2ccccc21 | ? | ? | 0.0% | 20µM* | ? | -16.5%
C=CCNC(=S)Nc1c(C(=O)OC)[nH]c2cc(OC)ccc12 | 28.1% | 13.1% | 103.5% | -19.0% | -2.7% | -11.9%
CCc1nn(CC(=O)Nc2c(C)cc(C)cc2C)c(=O)c2cc3sccc3n12 | / | / | / | / | / | 0.9%
COc1ccc(NC(=O)NCc2ccccn2)cc1OC | 2.9%[5.75 µM] | 10.3% | 7.6% | -11.1% | -10.7% | -5.8%
CN(C)S(=O)(=O)c1cccc(NC(=O)C2CCCN(C(=O)c3ccc(Cl)cc3)C2)c1 (centres undefined) | / | / | -7.8% | / | / | /
Cc1ccc(Cn2ccnc2SCC(=O)Nc2ccccc2C(F)(F)F)cc1 | / | / | / | / | / | 5.8%
CCOC(=O)c1nnn(-c2nonc2N)c1-c1cccs1 | -2.9% | 6.2% | -3.5% | -7.2% | -13.8% | -12.5%
Cc1nn(-c2ccccc2)c(N)c1C(c1ccccc1)c1c(C)nn(-c2ccccc2)c1N | 13.1µM* | 8.3% | 1.1% | 62.9% | ? | -3.5%
Nc1nc(-n2cnnc2)nn1-c1ccccc1 | 1.7% | -7.8% | 22.0% | -20.3% | 6.9% | -0.7%
O=C(c1ccc(Br)o1)N1CCN(c2ccc3nnc(-c4ccc(F)cc4)n3n2)CC1 | 72.3% | -9.3% | -8.6% | 0.562µM* | ? | ?
O=C(Nc1cccc(S(=O)(=O)C(F)F)c1)c1ccc(S(=O)(=O)N2CCCCC2)cc1 | -5.0%[5.75 µM] | ? | -26.1% | -26.4% | -15.5%[5.75 µM] | ?
O=C1NC2(CCCCC2)N(C(=O)c2ccccc2)C2=C1CCCC2 | ? | 3.16µM* | -1.5% | -10.1% | -7.4% | -4.8%
O=C(c1cc(C2CC2)nn1-c1ccccc1)N1CCN(Cc2ccccc2F)CC1 | -8.3% | 4.5% | -17.9% | 128.7% | ? | ?
Cc1ccc(-c2nnc(Nc3ccc(F)cc3)c3ccccc23)cc1S(=O)(=O)N1CCN(C)CC1 | / | / | / | / | / | 6.4%
O=C(Nc1ccc2c(c1)oc1ccccc12)c1ccncc1 | ? | ? | 3.2% | -12.6% | 30.3% | 0.1%
CNC(=S)N(Cc1cc2cc(C)ccc2n2nnnc12)CC(C)(C)CN(C)C | 5.86µM* | 11.7% | -1.8% | -12.1% | ? | -2.6%
Cc1ccc(N=Cc2cc(Cc3ccccc3Cl)cc([N+](=O)[O-])c2O)c(O)c1 | -20.0% | 20.3% | 10µM* | -45.1% | 44.6% | 4.1%
COc1cn(CC(=O)Nc2ccc(C)cc2C)c(CN2CCCCC2)cc1=O | / | / | / | / | / | -3.6%
COC(=O)c1[nH]c2cccc(OC)c2c1NC(=O)CCN1CCC(C)CC1 | 1.85µM* | -6.0% | 6.1% | -12.2% | 8.3% | -9.1%
CCOc1ccc(NC(=O)[C@@H]2CCCN2C(=O)c2cccs2)cc1S(=O)(=O)N1CCOCC1 | ? | -6.6% | 6.7% | 1.5% | ? | -3.2%
Cc1c(Cl)cccc1NC(=O)CCn1cnnn1 | / | / | / | / | / | -2.9%
NC1=NC2=C(CCCC2)C2(CCCCC2)S1 | 212.9% | ? | 2.0% | -46.8% | 13.1µM* | 4.6%
Cc1cc(NC(=O)c2cc(-c3cccnc3)nc3c(C)c(C)ccc23)no1 | 13.4% | ? | -0.7% | 16.7% | 2.94µM* | 1.1%
